# In ChEMBL document CHEMBL3988442, “University of Dundee, Small-Polar-MMV Screening Library” (2021):
# About 13,000 (27%) of roughly 48,000 compounds showed an effect of 50% or more. Some of the results follow.
# Tested on: Wolbachia pipientis
# Test: Anti-Wolbachia Cell-Based Screen
# Format: functional
# Design: scale not given: in the data most compounds retested in dose-response had high values
# Conditions: 5 µM
row,Structure (SMILES),Percent Effect [%]
1,CNC(=O)C1(C)CN(Cc2cn(C)c3ccc(F)cc23)CCO1 (stereo not given),119.3
2,OC1CCN(c2ccc(CNc3nc4ccccc4o3)cc2F)CC1,-1.066
3,COc1ccc2cc(C3CN(C(=O)CN4CCCC4)CCO3)ccc2c1 (stereo not given),0.8606
4,CCN1CCn2c(C)cnc2C12CCN(C(=O)CC(C)C)CC2.O=C(O)C(F)(F)F.O=C(O)C(F)(F)F,-11.73
5,O=C(O)c1cn(CC2CCCN(c3nccc4occc34)C2)nn1 (stereo not given),6.714
6,O=C(N1CCOCC1)N1CC[C@H]2[C@@H]1CCC(=O)N2c1ccccc1,-0.9647
7,CCNc1ncc(C(=O)N2CCOC(CCCc3ccccc3)C2)cn1 (stereo not given),15.39
8,CCn1cnnc1CCNC(=O)c1ccc(Br)cc1F,-14.54
9,CC(C)c1nc(CN(C)C(=O)Cn2nc3ccccc3n2)no1,-13.5
10,Cc1ccc(CN(CC(=O)NCC2CCOC2)c2ccc(F)cc2)o1 (stereo not given),-9.674
11,CN(C)[C@H]1C[C@@H](Cc2cc(-c3ccc(F)cc3)on2)C1(C)C,-8.527
12,O=C(O)C(F)(F)F.O=C1COC2(CCN(Cc3nccs3)CC2)CN1c1ccccc1,109.8
13,Cc1cccc2c1nc(COCC(=O)O)n2-c1ccc(N)nc1,-5.94
14,Cc1nn(C)c(C)c1CCC(=O)NCC1(C(N)=O)CCOCC1,112
15,Cn1cccc1C(=O)N1C[C@H]2CN(CC3CC3)C(=O)[C@H]2C1,-15.38
16,O=C(c1cnc(C2CC2)s1)N1CCCCC1Cn1cccn1 (stereo not given),5.861
17,CCN(c1ccc(C(=O)N2CCCC2)cc1)S(=O)(=O)CC,-7.72
18,C[C@@H]1CN(S(=O)(=O)N2CCOCC2)C[C@@]1(O)C1CC1,13.89
19,CCC(CC)NCC(c1ccccn1)N1CCOCC1 (stereo not given),8.316
20,CN(CC1(C)COC1)C(=O)c1cc(-c2cnn(C)c2)nc2ccccc12,150.1
21,Clc1ccc(-c2c[nH]c([C@@H]3COCCN3)n2)cc1,-8.999
22,Cc1nn(C)c2nc(N(Cc3ccccn3)CC3CCCO3)sc12 (stereo not given),-1.375
23,CCc1nsc(NC2CCOC3(CCCC3)C2)n1 (stereo not given),-3.423
24,CC1Oc2ccc(S(=O)(=O)NCCCn3ccnc3)cc2NC1=O (stereo not given),-3.003
25,COc1ccc(CN(C)C(=O)NCc2c(C)cc(C)[nH]c2=O)cc1,-0.4347

row,Structure (SMILES),Percent Effect [%]
1,CN(CC1CC1)C(=O)CN(Cc1cccc(O)c1)C1CCC(O)CC1 (stereo not given),-10.37
2,COc1ccc(C(=O)NC2CC2)c(OC)c1,17.15
3,Cn1ccnc1CN1CCC2(CC1)CN(c1ccccc1)C(=O)CO2.O=C(O)C(F)(F)F,-5.115
4,CCCNC(=O)c1cc(Br)c2c(c1)OCCO2,-33.44
5,COCCC(=O)N1CCCC1c1nc(C)c2c(n1)N(C)C(=O)CC2 (stereo not given),147.7
6,CNC(=O)N1CC[C@H]2N(C)CC[C@@]2(C(=O)Nc2ccccc2)CC1,2.294
7,CCN(CC)C(=O)Nc1ccc(C(=O)N(C)C)c(C)c1,-2.57
8,CCc1nc(C)c(C(=O)N2CCCC(c3noc(C)n3)C2)s1 (stereo not given),-3.627
9,Cc1cc(C)n(CC(C)CNC(=O)N(C)Cc2cc(C)on2)n1 (stereo not given),9.156
10,CC(C)n1nc2c(cc1=O)CN(CC1CCCCO1)CC2 (stereo not given),3.458
11,Cn1ccnc1CN1CCCC(Cc2ccnc3ccncc23)CC1.O=CO (stereo not given),122.1
12,CC(C)CCNC(=O)c1ccc(Cl)c(NS(C)(=O)=O)c1,2.284
13,CC(=O)Oc1ccnc(C(F)(F)F)c1C(C)=O,6.517
14,CCc1ccc(C(=O)NC2CCN(c3ccn(C)n3)C2)o1 (stereo not given),-10.19
15,Cc1cc(C)c2c(N(C)CC3CCN(CC(C)C)C3)ncnc2n1 (stereo not given),16
16,Cc1cc2c(cc1Cl)C=CC1(CCN(CC(=O)N3CCCC3)CC1)O2,122.5
17,CC(C)CN1CC[C@@H]2[C@@H]1CCN2S(=O)(=O)c1cn(C)cn1.O=C(O)C(F)(F)F,9.969
18,Cn1ccnc1C1CCN(S(=O)(=O)c2ccc3[nH]c(=O)[nH]c3c2)CC1,-2.986
19,Cc1cc(CNC(=O)N2CCN(c3nc(C)c(C)s3)CC2)no1,-6.921
20,Cc1cnn(C2CCCN(C(=O)c3cc(C4CC4)on3)C2)c1 (stereo not given),8.361
21,O=C(Nc1ccccc1)N1C(CN2CCOCC2)[C@]2(O)CC[C@H]1CC2 (stereo not given in full),91.52
22,O=C1NCCCc2[nH]c(-c3nc(C4CC4)no3)nc21,-6.286
23,CN(C)CC1CN(Cc2ccc3c(c2)OCO3)Cc2nccn2C1.O=C(O)C(F)(F)F.O=C(O)C(F)(F)F (stereo not given),4.386
24,Cc1nc(C)c(C(=O)N2CCCC2(C)C(=O)NC2CCCC2)s1 (stereo not given),95.95
25,CC(=O)N1CCCC(c2nc(N(C)C)ncc2-c2ccccc2)C1 (stereo not given),94.88

row,Structure (SMILES),Percent Effect [%]
1,O=C1NCCN1C1CCN(Cc2nc(-c3ccccc3)no2)CC1,96.78
2,Cn1cnnc1S(=O)(=O)C1CCN(C(=O)c2ccco2)CC1,9.772
3,COCCC1COC2(CCN(C(=O)C3CCC3)CC2)C1 (stereo not given),-7.726
4,COCCn1/c(=N\C(=O)CN(C)S(C)(=O)=O)sc2cccc(F)c21,0
5,CN(C)CCn1ccc(NC(=O)NC(C)(C)c2nccs2)n1,4.261
6,O=c1n(Cc2ccccc2F)nc2ncccn12,224.5
7,COc1nonc1NCn1nc(C)cc1C,152
8,Cc1nn(C)c(C)c1C1CCCN1CCCC#N (stereo not given),2.05
9,Cn1cc(CN2C[C@@H]3COC[C@]3(COCC3CC3)C2)cn1.O=C(O)C(F)(F)F,100.8
10,O=C(NCCN1CCOCC1)c1cc2c(s1)CCN2Cc1cccnc1,-4.667
11,Cc1nc2c(c(=O)[nH]1)CN(Cc1ccc3c(c1)CCCN3C)CC2,56.56
12,CCC[C@@H](NC(N)=O)C(=O)N1CCc2c(Cl)cccc2C1,5.459
13,Cc1nc(CN2CCC3(CCCN(Cc4cccnc4)C3)C2=O)cs1.O=C(O)C(F)(F)F.O=C(O)C(F)(F)F.O=C(O)C(F)(F)F (stereo not given),115.5
14,CC(C)[C@H](C)NC1CCN(c2ccc(-c3cscn3)cc2)CC1,-7.145
15,CC(C(=O)N(C)Cc1noc(C2CCC2)n1)N1CCc2ccccc2C1 (stereo not given),96.98
16,CC(=O)c1ccc(C(=O)N2C[C@@H]3CC[C@H](C2)N(Cc2ccccc2)C3)s1,-1.466
17,Cc1ccnn1CCC(=O)N1CCOC(CCc2ccccc2)C1 (stereo not given),-2.997
18,O=C(CCS(=O)(=O)C1CCCC1)NCCc1cccnc1,3.812
19,CCN(CC)S(=O)(=O)CCNc1ncnc2cc(F)c(F)cc12,0.3954
20,c1ccc(COc2ccccc2NC2CCOCC2)nc1,-16.72
21,CN1CCC(CN(C)S(=O)(=O)CC2CCCCC2)CC1,-3.898
22,Cl.Cn1cc(CN(Cc2ccccc2)Cc2ccccn2)cn1,101.3
23,Cc1cc(NC(=O)CN2CCOC(Cn3nc(C)cc3C)C2)n(C)n1 (stereo not given),-0.6717
24,CCc1ccc2c(C3CN(S(C)(=O)=O)C3)ncn2c1,15.67
25,COc1ccccc1CN1C[C@@H]2CN(Cc3cccnc3)CCO[C@@H]2C1.O=C(O)C(F)(F)F.O=C(O)C(F)(F)F.O=C(O)C(F)(F)F,-7.53

row,Structure (SMILES),Percent Effect [%]
1,CCn1c(C)nnc1CN(C)C1CCN(Cc2cnc(C)cn2)C1 (stereo not given),-10.08
2,COc1cccc(NC(=O)NC(C)c2ccc3c(c2)CC(=O)N3)c1 (stereo not given),-1.814
3,CC(C)N1CCOCC2(CCCN(C(=O)c3cn(C)cn3)C2)C1.O=C(O)C(F)(F)F (stereo not given),-9.46
4,CCN(CC)C(=O)[C@@H]1C[C@H](n2cc(-c3cccc(OC)c3)nn2)CN1,-3.277
5,Cc1ccc(O)c(CN(Cc2ccccc2)Cc2nccs2)n1,11.33
6,CN(C)[C@@H]1CN(Cc2ccc(O)cc2)C[C@H]1c1cn(C)c2ccccc12.Cl,86.16
7,CC(C)n1cc2cc(NC(=O)CCS(C)(=O)=O)ccc2n1,-1.641
8,CCNC(c1ccc(C)cc1)c1cccnc1 (stereo not given),100.9
9,Cc1ocnc1C(=O)N1CCCN(Cc2cscn2)CC1,126.9
10,NC(=O)N1CCCC(C(=O)N2CCN(c3nsc4ccccc34)CC2)C1 (stereo not given),111.8
11,CSc1nccn1-c1cccc(C(=O)NCCN2CCS(=O)(=O)CC2)c1,100.7
12,CCCS(=O)(=O)c1ccc(N2CCN(Cc3ccccc3)CC2)nn1,5.683
13,Cc1c(C(C)NC2CCOCC2)cnn1-c1ccc(F)cc1F (stereo not given),-3.497
14,Cn1ccnc1CN1CCC(CNS(=O)(=O)c2cccnc2)C1 (stereo not given),2.394
15,Cc1nc(CN2C(=O)COC3(CCN(C)CC3)C2C)cs1.O=C(O)C(F)(F)F (stereo not given),127.2
16,CCn1ncnc1CN(CCOC)Cc1ccc(C)cc1,-0.7993
17,COCC1CN(S(=O)(=O)Cc2ccccc2)Cc2c1cnn2C.O=C(O)C(F)(F)F (stereo not given),-18.15
18,Cc1nc(CSCCC(=O)NCc2ccc(-n3cncn3)nc2)cs1,103.5
19,Cc1cccc(-c2noc(CN3CC(n4cc(C)cn4)C3)n2)c1,6.599
20,N#Cc1cccc(N2CCC(CO)(CCc3ccccc3)CC2)n1,-13.62
21,Cc1cc(C(=O)NCC(F)(F)F)c2c(C3CCNCC3)noc2n1,137.6
22,COc1ccc(C(=O)N(C)Cc2nnc3ccccn23)c(OC)c1OC,155.5
23,O=C(O)C(F)(F)F.O=C(O)C(F)(F)F.O=c1ccc2c(n1CCN1CCCC1)CCN(Cc1ccoc1)CC2,-0.3339
24,CS(=O)(=O)N1CCCC(c2nc(-c3ccccc3)c[nH]2)C1 (stereo not given),-2.942
25,CCc1[nH]ncc1C(=O)N1CCN(c2nccc(OC)n2)CC1,-7.097
